Source: PubChem BioAssay AID1159580 (chemical genetic matrix, 2015)
Hit rate of the full screen: of about 5,500 compounds, about 2,000 (36%) were called active. Another 18% or so got no clear call; they are omitted. No stated cut-off is given here; in the data, active means normalized growth mostly below about 0.91 (no sharp cut-off); inconclusive means no clear call, values can overlap the other calls; inactive means mostly above about 0.92. The list shows a part of the results.

Assay: chemical genetic growth profiling, strain panel (AID 1159580);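 further: tested at 20 µM; growth read once vehicle control cultures reached saturation at 30 °C; 1 = growth at the plate median or of vehicle wells; lower values mean less growth of the strain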
Conditions: S. cerevisiae deletion strains, growth OD

Measured: normalized growth

COc1ccc2c(c1OC)C(=O)O[C@@H]2[C@H]1c2c(cc3c(c2OC)OCO3)CCN1C
inactive: locus YAL040C, strain CLN3, hits give low values 0.984 | locus YCL061C, strain MRC1 (second series), hits give low values 1 | locus YDR150W, strain NUM1, hits give low values 1 | locus YDR363W, strain ESC2, hits give low values 0.998 | locus YER002W, strain NOP16, hits give low values 0.985 | locus YGR229C, strain SMI1, hits give low values 0.998 | locus YJR075W, strain HOC1, hits give low values 1 | locus YMR307W, strain GAS1, hits give low values 0.991 | locus YNL153C, strain GIM3, hits give low values 1.01 | locus YNL175C, strain NOP13, hits give low values 1 | locus YNL197C, strain WHI3, hits give low values 1.01 | locus YNL224C, strain SQS1, hits give low values 1 | locus YNL322C, strain KRE1, hits give low values 0.994 | locus YOR083W, strain WHI5 (second series), hits give low values 1.01 | locus YPL055C, strain LGE1, hits give low values 0.99
